{"source": "PubChem BioAssay (NCATS)", "note": "Inconclusive results are not listed. Calls of active or inactive are those of the source. Calls follow the shape of the dose curve; as a rule, active = well fitted inhibition curve with a large enough effect; inconclusive = small, poorly fitted or top-dose-only effect; inactive = flat fitted curve, though single readings scatter. % is scaled to controls: 0 for no effect and ±100 for the full control effect.", "data": [{"experiment": "P-glycoprotein substrates identified in KB-8-5-11 adenocarcinoma cell line, qHTS therapeutic library screen (AID 1346987); also: nearly all actives have a fitted effect of over 65% in size", "details": "KB-8-5-11 (P-gp overexpressing) viability, CellTiter-Glo, 72 h; series mostly up to 44.5 µM; activity change, negative = cytotoxicity: at the top concentration", "summary_of_the_method": "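Human cervical adenocarcinoma KB-8-5-11 cells, selected in colchicine to over-express P-gp and assayed without it, were exposed for 72 h to titrated compounds. An ATP-based luminescent viability signal gave AC50.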", "values": [{"smiles": "CC(/C=C/C=C(\\C)C(=O)O[C@@H]1O[C@H](CO[C@@H]2O[C@H](CO)[C@@H](O)[C@H](O)[C@H]2O)[C@@H](O)[C@H](O)[C@H]1O)=C\\C=C\\C=C(C)\\C=C\\C=C(/C)C(=O)O[C@@H]1C[C@](O)(C(=O)O)C[C@@H](O)[C@H]1OC(=O)/C=C/c1ccc(O)c(O)c1", "activity change, negative = cytotoxicity": "3.01% [at 9.29 µM] (inactive)"}, {"smiles": "CCCC(=O)Nc1cccc(NC(=O)c2ccccc2Br)c1", "activity change, negative = cytotoxicity": "-10.6% (inactive)"}, {"smiles": "C[C@]12CCC[C@](C)(C(=O)O)C1[C@@H](O)[C@@H](O)C13CC(CCC12)C(CO)(O[C@@H]1O[C@H](CO)[C@@H](O)[C@H](O)[C@H]1O)C3", "note": "(stereo partly specified)", "outcome": "inactive [at 17.3 µM]"}, {"smiles": "Cn1c2ccc(NC(=O)c3ccccc3)cc2c(=O)n2nc(C(=O)O)cc12", "outcome": "inactive [at 17.3 µM]"}, {"smiles": "C[C@@H]1O[C@@H](O[C@H]2[C@@H]3C=CO[C@@H](O[C@@H]4O[C@H](CO)[C@@H](O)[C@H](O)[C@H]4O)[C@@H]3[C@@]3(CO)O[C@@H]23)[C@H](O)[C@H](O)[C@H]1OC(=O)/C=C/c1ccc(O)cc1", "activity change, negative = cytotoxicity": "-4.27% [at 17.3 µM] (inactive)"}, {"smiles": "CC1(C)CC[C@]2(C(=O)O)CC[C@]3(C)C(=CCC4[C@@]5(C)CC[C@H](O[C@@H]6O[C@H](C(=O)O)[C@@H](O)[C@H](O)[C@H]6O)C(C)(C)C5CC[C@]43C)C2C1", "note": "(stereo partly specified)", "activity change, negative = cytotoxicity": "7.03% [at 17.3 µM] (inactive)"}, {"smiles": "COC(=O)CCC1(C)C(C(C)(C)O)C(O)CC2(C)Oc3c(C)c4c(c(OC)c3CC21)C(=O)OC4", "note": "(stereo unspecified)", "outcome": "inactive [at 17.3 µM]"}, {"smiles": "C/C=C1/CC2C(=O)Nc3cc(O)c(OC)cc3C(=O)N2C1", "note": "(stereo unspecified)", "outcome": "inactive"}, {"smiles": "CC(C)C1C(OC(=O)/C=C/c2ccccc2)CC2(C)OC2CCC2(C)OC2C1O", "note": "(stereo unspecified)", "activity change, negative = cytotoxicity": "-0.3% (inactive)"}, {"smiles": "C[C@@H]1O[C@@H](OC[C@H]2O[C@@H](OCc3ccccc3)[C@H](O)[C@@H](O)[C@@H]2O)[C@H](O)[C@H](O)[C@H]1O", "outcome": "inactive [at 17.3 µM]"}, {"smiles": "Cc1sc(C)c(C(=O)NC2(c3ccc(C(=O)O)cc3)CC2)c1Cc1ccc(C(F)(F)F)cc1", "activity change, negative = cytotoxicity": "-2.04% (inactive)"}, {"smiles": "CC1OC(OC2C(OC(=O)[C@]34CCC(C)(C)C[C@H]3C3=CCC5[C@@]6(C)CC[C@H](OC7OC(C(=O)O)C(O)C(O)C7O)C(C)(C)C6CC[C@@]5(C)[C@]3(C)CC4O)OC(CO)C2O)C(O)C(O)C1OC1OCC(O)C(O)C1O", "note": "(stereo partly specified)", "activity change, negative = cytotoxicity": "7.83% [at 9.29 µM] (inactive)"}, {"smiles": "COCC1OC(n2cnc3c(=O)[nH]cnc32)C(O)C1O", "note": "(stereo unspecified)", "outcome": "inactive"}, {"smiles": "C/C(CO)=C1/CCC23COC(C2)C(O)(C(=O)O)CCC13", "note": "(stereo unspecified)", "activity change, negative = cytotoxicity": "7.41% (inactive)"}, {"smiles": "C=C1C(OC(C)=O)C(=O)C2C(C)(C)C(O)CCC2(C)C1CC(OC(C)=O)/C(C)=C/COC(C)=O", "note": "(stereo unspecified)", "activity change, negative = cytotoxicity": "-4.36% [at 17.3 µM] (inactive)"}, {"smiles": "C[C@H]1[C@H](C)CC[C@]2(C(=O)O)CC[C@]3(C(=O)O)C(=CCC4[C@@]5(C)CC[C@H](O[C@@H]6O[C@@H](C)[C@H](O)[C@@H](O)[C@H]6O)C(C)(C)C5CC[C@]43C)[C@H]12", "note": "(stereo partly specified)", "outcome": "inactive [at 17.3 µM]"}, {"smiles": "COC(=O)C1=CO[C@@H](O[C@@H]2O[C@H](CO)[C@@H](O)[C@H](O)[C@H]2O)[C@@H]2C(C)CC(=O)[C@]12O", "note": "(stereo partly specified)", "activity change, negative = cytotoxicity": "2.76% [at 17.3 µM] (inactive)"}, {"smiles": "COc1cccc(C)c1C(=O)O[C@@H]1C[C@H](O[C@H]2[C@H](O)C[C@H](O[C@@H]3CCC[C@H]4[C@H]3C=C[C@@H]3CCCC/C=C/[C@H]5C=C(C(=O)O)[C@@H](C)C[C@@]56OC(=O)C(=C6O)OC(=O)[C@@]34C)O[C@@H]2C)O[C@H](C)[C@H]1O", "outcome": "inactive [at 9.29 µM]"}, {"smiles": "Cc1nc(-c2cccnc2)sc1C(=O)Nc1ccccc1-c1cn2c(CN3CCOCC3)csc2n1", "activity change, negative = cytotoxicity": "-7.98% (inactive)"}, {"smiles": "CC(C(=O)Nc1cc(C#N)ccc1CCCC(=O)O)c1ccc(F)c2ccccc12", "note": "(stereo unspecified)", "activity change, negative = cytotoxicity": "-4.03% (inactive)"}, {"smiles": "O=C(/C=C/c1ccc(O)cc1)O[C@H]1[C@H](OC2CCCCC2O)O[C@H](CO)[C@@H](O)[C@@H]1O", "note": "(stereo partly specified)", "activity change, negative = cytotoxicity": "0.679% [at 17.3 µM] (inactive)"}, {"smiles": "C[C@@H]1O[C@@H](O[C@H]2[C@H](O[C@H]3[C@H](O[C@H]4CC[C@@]5(C)C(CC[C@]6(C)C5CC=C5[C@@H]7CC(C)(C)C[C@@H](O)[C@]7(C)CC[C@]56C)[C@@]4(C)CO)O[C@H](C(=O)O)[C@@H](O)[C@@H]3O)O[C@H](C(=O)O)[C@H](O)[C@@H]2O)[C@H](O)[C@H](O)[C@H]1O", "note": "(stereo partly specified)", "outcome": "inactive [at 9.29 µM]"}, {"smiles": "O=C(OC[C@H]1O[C@H](O[C@]2(CO)O[C@H](CO)[C@@H](O)[C@@H]2O)[C@H](O)[C@@H](O)[C@@H]1O)c1ccc(O)cc1", "activity change, negative = cytotoxicity": "4.84% [at 17.3 µM] (inactive)"}, {"smiles": "COC1OC(OC)C(O)(CCC2(C)C(C)CCC3(C)C2CC(O)C(O)C32CO2)C1O", "note": "(stereo unspecified)", "activity change, negative = cytotoxicity": "3.98% [at 17.3 µM] (inactive)"}, {"smiles": "COc1cc(O)c2c(c1)C1(OC2=O)C(C)=CC(=O)C1O", "note": "(stereo unspecified)", "activity change, negative = cytotoxicity": "2.74% (inactive)"}, {"smiles": "O=C(C1OC1/C=C/c1ccc2c(c1)OCO2)N1CCCCC1", "note": "(stereo unspecified)", "outcome": "inactive"}, {"smiles": "CCCNCCOc1ccc(NC(=O)c2c[nH]c3c2C(=O)CCC3)cc1F", "activity change, negative = cytotoxicity": "1.49% (inactive)"}, {"smiles": "Cc1ccccc1N1CCN(S(=O)(=O)C[C@]23CC[C@H](C[C@@H]2NC(=O)[C@@H](N)CCS(C)(=O)=O)C3(C)C)CC1", "activity change, negative = cytotoxicity": "5.06% (inactive)"}, {"smiles": "Cc1ccccc1-n1nc(-c2c(-c3ccc(F)cc3)nn3c2NC[C@@H](CO)C3)ccc1=O", "activity change, negative = cytotoxicity": "-5.93% (inactive)"}, {"smiles": "COc1c(O[C@@H]2O[C@H](CO)[C@@H](O)[C@H](O)[C@H]2O)c(CCC(=O)O)cc2ccoc12", "outcome": "inactive"}, {"smiles": "C[C@]12CCC[C@](C)(C(=O)O)C1CCC13CC(CO)C(CCC12)C3", "note": "(stereo partly specified)", "outcome": "inactive"}]}]}
